# From the supplement of paper PMC8975748
# Where a name gives a salt, the structure may show the parent alone.
# Tested on: Saccharomyces cerevisiae BY4741 SeMeCo community
# Experiment: z-score of subpopulation abundance vs DMSO median, subpopulation auxotrophic for HL; higher = larger share of this subpopulation than in DMSO controls
# Settings: 10 µM; 24 h; SM minimal medium; subpopulation (auxotrophy): HL
# How it was run: (§1)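 Automated confocal microscopy of paraformaldehyde-fixed cells was used to follow a Saccharomyces cerevisiae BY4741 community carrying four plasmids, each restoring one auxotrophy and encoding a distinct fluorescent protein. The community was pre-grown overnight to OD600 1.0, diluted to 0.3, and added at 70 µl to 384-well plates acoustically predosed with library drugs (10 µM final) for 24 h of growth in minimal SM medium. Single-auxotroph fluorescent strains set thresholds and autofluorescence correction, and each subpopulation's abundance was scored as a z-score against the vehicle-well median.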
row,SMILES,z-score of subpopulation abundance
1,N#CC(c1ccc(Cl)cc1)c1c(Cl)cc(-n2ncc(=O)[nH]c2=O)cc1Cl (stereo unspecified) [Diclazuril],-0.28
2,CN(C/C=C/C#CC(C)(C)C)Cc1cccc2ccccc12 [Terbinafine HCl],-0.47
3,CCC(C)(Oc1ccc(C2(c3ccc(OC(C)(CC)C(=O)O)cc3)CCCCC2)cc1)C(=O)O (stereo unspecified) [Clinofibrate],-0.48
4,O=C1CCc2ccc(OCCCCN3CCN(c4cccc(Cl)c4Cl)CC3)cc2N1 [Aripiprazole],1.38
5,"CCC(=O)Oc1ccc2c(c1)CCC1C2CCC2(C)C(OC(=O)CC)CCC12 (stereo not drawn) [Estradiol dipropionate(17-Beta-Estradiol-3,17-Dipropionate)]",-0.96
6,O=C(O)C[C@H](O)C[C@H](O)/C=C/c1c(C2CC2)nc2ccccc2c1-c1ccc(F)cc1 [Pitavastatin Calcium],1.83
7,CN(C)CCN1C(=O)c2cccc3cc(N)cc(c23)C1=O [Amonafide],-0.12
8,c1ccc(-c2ccc(C(c3ccccc3)n3ccnc3)cc2)cc1 (stereo unspecified) [Bifonazole],1.27
9,CO/N=C(\C(=O)N[C@@H]1C(=O)N2C(C(=O)O)=C(Cn3ccc(=N)n3CCO)CS[C@H]12)c1csc(N)n1 [Cefoselis Sulfate],-1.68
10,OC(CCN1CCCCC1)(c1ccccc1)C1CCCCC1 (stereo unspecified) [Trihexyphenidyl hydrochloride],-0.03
11,C[C@H](NCc1ccc(OCc2cccc(F)c2)cc1)C(N)=O [Safinamide Mesylate],0.64

# Tested on: Saccharomyces cerevisiae BY4741 SeMeCo community
# Experiment: z-score of subpopulation abundance vs DMSO median, subpopulation auxotrophic for HLM; higher = larger share of this subpopulation than in DMSO controls
# Settings: 10 µM; 24 h; SM minimal medium; subpopulation (auxotrophy): HLM
# How it was run: as §1
row,SMILES,z-score of subpopulation abundance
1,C#CCN[C@@H]1CCc2ccccc21 [Rasagiline Mesylate],-0.04
2,OCc1ccccc1O[C@@H]1O[C@H](CO)[C@@H](O)[C@H](O)[C@H]1O [Salicin],-0.5
3,CCCCCOc1ccc(-c2ccc(-c3ccc(C(=O)N[C@H]4C[C@@H](O)[C@@H](O)NC(=O)[C@@H]5[C@@H](O)[C@@H](C)CN5C(=O)[C@H]([C@@H](C)O)NC(=O)[C@H]([C@H](O)[C@@H](O)c5ccc(O)cc5)NC(=O)[C@@H]5C[C@@H](O)CN5C(=O)[C@H]([C@@H](C)O)NC4=O)cc3)cc2)cc1,42
4,COc1cc2c(cc1OC)[C@@H]1Cc3ccc(OC)c(OC)c3CN1CC2 [Rotundine],-0.41
5,C[C@H](NCc1ccc(OCc2cccc(F)c2)cc1)C(N)=O [Safinamide],1.35
6,CC1(C)S[C@@H]2[C@H](NC(=O)COc3ccccc3)C(=O)N2[C@H]1C(=O)O [Penicillin V potassium salt],-0.74
7,CC[C@H]1OC(=O)C[C@@H](O)[C@H](C)[C@@H](O[C@@H]2O[C@H](C)[C@@H](O[C@H]3C[C@@](C)(O)[C@@H](O)[C@H](C)O3)[C@H](N(C)C)[C@H]2O)[C@@H](CC=O)C[C@@H](C)C(=O)/C=C/C(C)=C/[C@@H]1CO[C@@H]1O[C@H](C)[C@@H](O)[C@@H](OC)[C@H]1OC [Tylosin],0.99
8,C[N+]1(C)[C@@H]2C[C@@H](OC(=O)C(O)(c3cccs3)c3cccs3)C[C@H]1[C@@H]1O[C@@H]12 [Tiotropium Bromide hydrate],-0.78
9,CCC(=O)NS(=O)(=O)c1ccc(-c2c(-c3ccccc3)noc2C)cc1 [Parecoxib Sodium],0.26
10,CCN(CC)CCOCCOC(=O)C1(c2ccccc2)CCCC1 [Pentoxyverine Citrate],-0.05
11,Cc1cccc(C)c1NC(=O)C1CCCCN1C (stereo unspecified) [Mepivacaine],-0.7
12,CC1=C(CC(=O)O)c2cc(F)ccc2/C1=C\c1ccc([S+](C)[O-])cc1 (stereo unspecified) [Sulindac],-0.2
13,C#C[C@]1(O)CC[C@H]2[C@@H]3CCC4=CCCC[C@@H]4[C@H]3CC[C@@]21C [Lynestrenol],-0.46
14,CN(C)CCCN1c2ccccc2Sc2ccc(Cl)cc21 [Chlorpromazine HCl],0.11
15,NC(=O)N1c2ccccc2C=Cc2ccccc21 [Carbamazepine],0.02
16,CC(=O)OCC(CCn1cnc2cnc(N)nc21)COC(C)=O [Famciclovir],1.57
17,C[C@@H]1CC(=O)NN=C1c1ccc(NN=C(C#N)C#N)cc1 [Levosimendan],-0.43
18,N[C@@H](CCC(=O)O)C(=O)O [(S)-Glutamic acid],0.07

row,SMILES,z-score of subpopulation abundance
1,c1cnc2cc3c(cc2n1)[C@@H]1CNC[C@H]3C1 [Varenicline Tartrate],0.76
2,NC[C@@H]1O[C@H](O[C@H]2[C@@H](O)[C@H](O[C@@H]3[C@@H](O)[C@H](N)C[C@H](N)[C@H]3O[C@H]3O[C@H](CN)[C@@H](O)[C@H](O)[C@H]3N)O[C@@H]2CO)[C@H](N)[C@@H](O)[C@@H]1O [Neomycin sulfate],-0.3
3,C#CCC(Cc1cnc2nc(N)nc(N)c2n1)c1ccc(C(=O)N[C@@H](CCC(=O)O)C(=O)O)cc1 (stereo partly specified) [Pralatrexate],4.47
4,CCCCCCCCCCCCCCCC[N+](C)(C)C [Cetrimonium Bromide (CTAB)],50.7
5,C#C[C@]1(O)CC[C@H]2[C@@H]3CCC4=CCCC[C@@H]4[C@H]3C(=C)C[C@@]21CC [Desogestrel],-0.87
6,C=CC[N+]1([C@H]2C[C@H]3[C@@H]4CC[C@H]5C[C@H](O)[C@@H](N6CCOCC6)C[C@]5(C)[C@H]4CC[C@]3(C)[C@H]2OC(C)=O)CCCC1 [Rocuronium Bromide],-0.65
7,N#CC(c1ccc(Cl)cc1)c1c(Cl)cc(-n2ncc(=O)[nH]c2=O)cc1Cl (stereo unspecified) [Diclazuril],0.16
8,COCCCN1CCC(NC(=O)c2cc(Cl)c(N)c3c2OCC3)CC1 [Prucalopride],0.6
9,CN(C/C=C/C#CC(C)(C)C)Cc1cccc2ccccc12 [Terbinafine HCl],-0.22
10,CC1(C)[C@H](C(=O)O)N2C(=O)C[C@H]2S1(=O)=O [Sulbactam sodium],-0.2
11,CC/C(=C(\c1ccccc1)c1ccc(OCCN(C)C)cc1)c1ccccc1 [Tamoxifen],0.89
12,COC(=O)C1=C(C)NC(C)=C(C(=O)OCCN2CCN(C(c3ccccc3)c3ccccc3)CC2)C1c1cccc([N+](=O)[O-])c1 (stereo unspecified) [Manidipine 2HCl],1.42
13,CCC(C)(Oc1ccc(C2(c3ccc(OC(C)(CC)C(=O)O)cc3)CCCCC2)cc1)C(=O)O (stereo unspecified) [Clinofibrate],2.85
14,CN(C)CCN1C(=O)c2cccc3cc(N)cc(c23)C1=O [Amonafide],-0.38
15,CO/N=C(\C(=O)N[C@@H]1C(=O)N2C(C(=O)O)=C(Cn3ccc(=N)n3CCO)CS[C@H]12)c1csc(N)n1 [Cefoselis Sulfate],-1.24
16,OC(CCN1CCCCC1)(c1ccccc1)C1CCCCC1 (stereo unspecified) [Trihexyphenidyl hydrochloride],0.68
17,C[C@H](NCc1ccc(OCc2cccc(F)c2)cc1)C(N)=O [Safinamide Mesylate],0.54
